Source: PubChem
aSyn yeast inh – rescues yeast growth from alpha-synuclein toxicity; AID 652106; Yeast expressing alpha-synuclein, growth rescue, BacTiter-Glo, 24 h; Potency, µM (series often up to 46.1 µM), actives largely listed as activators; 370,000 compounds, 0.14% hits; note: nearly all actives have a fitted effect of over 65% in size
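Screening used galactose-induced yeast with toxic alpha-synuclein levels, exposed to compound for 24 hr at 30 deg C. Cell growth, read with BacTiter-Glo luminescence, gave the measured signal.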
PTHR1 agonist – agonists of human PTHR1 parathyroid hormone receptor; Potency, µM (top dose mostly 115 µM), most hits filed as activators; HEK293 GP2 PTHR1 cells, GloSensor cAMP luminescence, 1 h; 410,000 compounds, 0.075% hits; Q03431; note: nearly all actives have a fitted effect of over 55% in size
Target sequence (Q03431 whole entry, looked up): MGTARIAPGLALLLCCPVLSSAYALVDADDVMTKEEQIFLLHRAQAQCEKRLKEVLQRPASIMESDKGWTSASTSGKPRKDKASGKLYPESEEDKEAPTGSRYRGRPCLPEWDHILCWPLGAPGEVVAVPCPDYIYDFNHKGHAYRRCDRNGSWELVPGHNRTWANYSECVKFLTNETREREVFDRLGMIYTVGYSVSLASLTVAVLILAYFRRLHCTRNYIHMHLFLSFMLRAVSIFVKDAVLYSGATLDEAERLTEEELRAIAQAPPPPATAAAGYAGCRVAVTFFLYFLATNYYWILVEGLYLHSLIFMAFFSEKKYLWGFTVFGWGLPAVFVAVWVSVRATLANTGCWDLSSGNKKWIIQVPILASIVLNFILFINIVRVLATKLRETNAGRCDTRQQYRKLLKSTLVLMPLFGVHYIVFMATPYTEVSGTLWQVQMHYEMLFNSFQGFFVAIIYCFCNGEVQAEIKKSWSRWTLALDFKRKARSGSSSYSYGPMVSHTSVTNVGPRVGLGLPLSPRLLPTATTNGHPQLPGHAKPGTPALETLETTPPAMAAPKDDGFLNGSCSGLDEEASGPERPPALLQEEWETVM
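HEK-293-derived GP2 cells expressing PTHR1 and a GloSensor cAMP reporter, 3,000/well, plated overnight, given luciferin plus IBMX (each 0.5 mM as added) for 1 h at 37 °C, then compound for 1 h at 37 °C. Luminescence was read after 15 min at room temperature.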
TDP43 rescue – TDP-43 toxicity inhibition in yeast; AID 652104; Potency, µM (doses to about 46.1 µM), hits mostly activators; 410,000 compounds, 1.8% hits; TDP-43 expressing yeast growth rescue, BacTiter-Glo, 24 h; note: nearly all actives have a fitted effect of over 50% in size
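Yeast expressing TDP-43 (pregrown in raffinose, seeded at OD600=0.02 in galactose medium) exposed to compounds 24 hr at 30 deg C. Growth read by BacTiter-Glo luminescence; rescue of toxicity appears as increased signal.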
Abeta yeast res – A-beta toxicity reversal in yeast. yeast expressing A-beta42, growth rescue, OD600, 48 h; response scale: 0% DMSO, 100% iron-clioquinol control. AID 1347071. Potency, µM (highest dose often 46.1 µM), hits mostly activators. 410,000 compounds, 0.063% hits; note: nearly all actives have a fitted effect of over 55% in size
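Growth rescue measured by 600 nm absorbance after 48 h yeast culture at 30 C with compound. Values normalized between DMSO and an equimolar ferric chloride plus clioquinol control.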
FUS suppressor – FUS proteinopathy suppression in yeast. S. cerevisiae FUS-expressing, growth rescue, OD600, 24 h. Potency, µM (top dose mostly 76.6 µM), actives largely listed as activators. 390,000 compounds, 0.24% hits; note: nearly all actives have a fitted effect of over 55% in size
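Steps: raffinose overnight preculture; dilution to OD 0.005 in 2% galactose minimal medium; compound addition (concentration series); 24hr at 30C, 99% humidity; absorbance read at 600 nm.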
LDHA block – LDHA (human) enzyme inhibition. activity change, % (values are at about 110 or 230 µM). P00338. 480,000 compounds, 0.15% hits. AID 1347041. purified LDHA, NADH/diaphorase-resazurin fluorescence; stronger effect = lower value; in the data active = activity change below about -30%; inconclusive = mostly about -25% to -30%
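Resorufin fluorescence (ex540/em590), read at 0 and 20 min after diaphorase/resazurin addition, reports the NADH left after a 5 min room-temperature reaction of 2 nM human LDH5 with 0.06 mM NADH and 0.2 mM pyruvate.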
Numbers stand for hits; n = inactive; u = inconclusive; x = not tested or not shown; [ ] = remark or other dose. This is a sample that favours compounds with a hit; in the whole collection about 1.9% have one here. Unless noted, calls come from the whole dose curve; as a rule, active = well fitted curve in the direction sought with a large enough effect; inconclusive = small, poorly fitted or top-dose-only effect, or another doubt; inactive = no such curve, though single readings can be large; an effect the other way counts as inactive or inconclusive.

SMILES | aSyn yeast inh | PTHR1 agonist | TDP43 rescue | Abeta yeast res | FUS suppressor | LDHA block
COc1ccc(-n2nc(C(=O)NCC(=O)NCC3COc4ccccc4O3)c3ccccc3c2=O)cc1OC (stereo not given) | n | n | n | n | 17.8µM | n
CC(C)(C)c1cc(-c2nc3ccccc3[nH]2)cc(C(C)(C)C)c1O | x | x | x | x | x | n
O=C(C1CCCCC1)N(Cc1cccnc1)c1nc2ccc(F)cc2s1 | x | n | u | n | n | n
CC(c1ccc(F)cc1)N(C)Cc1nc2sccn2c1Br (stereo not given) | x | x | x | x | x | n
COc1ccc(NC(=O)c2ccc(OC(=S)N(C)c3ccc(OC)cc3)cc2)cc1 | n | n | n | n | n | n
CC(O)CNS(=O)(=O)c1ccc(-c2ccc(S(=O)(=O)NCC(C)O)cc2)cc1 (stereo not given) | x | x | x | x | x | n
O=C(Nc1nc(-c2ccc3c(c2)OCO3)cs1)C1COc2ccccc2O1 (stereo not given) | n | n | 11.2µM | n | n | n
Cc1ccc(/C=N/NC(=O)c2ccccc2OCc2ccc(F)cc2)o1 | n | n | n | n | n | n
C[C@]12c3[nH]c4ccc(Cl)cc4c3CCN1C(=O)[C@@H](CC(=O)NCc1cccc(C(F)(F)F)c1)C[C@@H]2C(=O)N1CCOCC1 | n | n | n | n | u | n
COc1ccc(C(=S)N2CCN(c3ccccc3Cl)CC2)cc1OC | n | n | 11µM | n | n | n
O=C(CCC1CCCCC1)Nc1ccccc1-c1ccccc1 | n | n | 14µM | n | n | n
CCOC(=O)c1nc(Nc2ccc(C(C)=O)cc2)c2ccccc2n1 | n | n | n | n | n | n
CC(C)C(=O)Nc1ccc2oc(-c3ccc(F)cc3)nc2c1 | x | x | x | x | x | n
COc1ccc2nc(N(Cc3cccnc3)C(=O)C3CCCCC3)sc2c1 | x | n | 6.3µM | n | n | n
Cc1ccc(NC(=O)Nc2c(NC3CCCCC3)c3ccccc3oc2=O)cc1F | x | x | x | x | x | n
O=C(COC(=O)c1cc(=O)[nH]c(=O)[nH]1)Nc1cccc(S(=O)(=O)N2CCOCC2)c1 | n | n | n | n | n | n
COc1ccc2[nH]c3c(Cl)ncnc3c2c1 | n | n | 12.6µM | n | x | n
CCOc1ccc(NCc2nnc(SCc3ccc(Cl)cc3)n2-c2ccccc2)cc1 | u | n | 25.1µM | n | x | n
COc1cc(Cl)c(NC(=O)Cc2coc3cc(C)c(C)cc23)cc1OC | x | x | x | x | x | n
COc1ccc(CNC(=O)COCc2cc(-c3ccc4c(c3)OCO4)on2)cc1 | x | n | n | n | n | n
COc1ccc(C(C)=O)cc1CC1(C)C(=O)Nc2ccc(OC(F)(F)F)cc21 (stereo not given) | n | n | n | n | u | n
CCOc1ccc(/C=C(\C#N)c2nc3ccccc3[nH]2)c(OCC)c1 | x | x | x | x | x | n
COC(=O)NNC(=O)c1ccc(Cl)cc1Cl | n | n | u | n | n | n
O=C(NC(=S)NC1CCCCCC1)c1cncc(Br)c1 | n | n | 15.8µM | u | x | n
COc1ccccc1-c1cc(NC(C)=O)c2ncc(-c3ccccc3)n2c1 | n | n | u | n | n | n
SMILES | aSyn yeast inh | PTHR1 agonist | TDP43 rescue | Abeta yeast res | FUS suppressor | LDHA block
COc1ccc(OCC(=O)c2c(O)c3ccccc3oc2=O)cc1 | n | 17.8µM | n | n | n | n
CN(C)CCOC1c2ccccc2CCc2ccc3ccccc3c21 (stereo not given) | u | n | 15.8µM | n | n | n
O=C(c1ccc(OCc2cn3ccccc3n2)cc1)N1CCN(c2ccccn2)CC1 | x | x | x | x | x | n
Cn1ncc2c(Nc3cc(C(F)(F)F)ccc3Cl)ncnc21 | x | n | 14µM | n | n | n
Cc1c(NC(=O)CSc2ccc(Cl)cc2)cccc1-c1nc2ncccc2o1 | n | n | 14µM | n | n | n
CCCN1C=NS(=O)(=O)c2cc(C(=O)NCCc3ccccc3)ccc21 | x | x | x | x | x | n
CCN1CCN(c2oc(-c3ccccc3F)nc2C#N)CC1 | x | x | x | x | x | -31
COc1ccc(NC(=O)CCS(=O)(=O)c2nc(-c3ccccc3)cc(C(F)(F)F)n2)cc1 | x | x | x | x | x | n
Cc1cc(C)cc(-n2ccnc2SCC(=O)Nc2cccc3ccccc23)c1 | n | n | 20µM | n | n | n
Cc1ccc(NC(=O)CN2C(=O)N/C(=C\c3cccn3-c3ccc(-c4nn[nH]n4)cc3)C2=O)cc1 | x | x | x | x | x | n
Cc1cccc(C(=O)N2CCC(=O)N([C@H](COCc3cccc(Cl)c3)Cc3ccccc3)CC2)c1 | u | n | 35µM | n | u | n
Cc1c(NC(=O)/C(C#N)=C/c2ccc(-c3ccc(Cl)cc3)o2)c(=O)n(-c2ccccc2)n1C | n | n | 31.6µM | n | u | n
Cc1ccc(C2CCN(C(=O)Nc3ccccc3)C2)cc1 (stereo not given) | n | n | 10µM | n | n | n
CC(C)(C)NC(=O)NC(=O)COc1ccc(Br)cc1Br | n | n | 28.2µM | n | n | n
CCN(CCC(F)(F)F)C(=O)c1cc2cccc([N+](=O)[O-])c2[nH]1 | x | x | x | x | x | n
CN(C(=O)c1cccc(Nc2ccc(-c3ccc4c(c3)OCCO4)nn2)c1)C1CCCCC1 | n | n | n | n | 25µM | n
Cc1cc(C)c(C(CC(=O)c2cccs2)C(C#N)C#N)c(C)c1 (stereo not given) | n | n | 12.6µM | n | n | n
N#Cc1ccc(C2=CC(=O)C[C@H](c3ccc4c(c3)OCO4)C2)cc1 | n | n | 18µM | n | u | n
O=C(NCC1CCCO1)c1cc2ccccc2[nH]1 (stereo not given) | n | n | n | n | n | n
CCS(=O)(=O)c1ncc(Cl)c(C(=O)Nc2ccccc2)n1 | x | n | 11.2µM | n | n | n
CCOC(=O)c1ccc(NC(=O)c2cccc3c2C(=O)N(CC2CCCO2)C3)cc1 (stereo not given) | n | n | 22.4µM | n | u | n
CCCc1nc(SCC(=O)N2CCC(Cc3ccccc3)CC2)c2c(=O)n(C)c(=O)n(C)c2n1 | n | n | 35.5µM | n | n | n
CCCN(CCC)S(=O)(=O)NCc1ccnc(OCc2ccccc2)c1 | x | x | x | x | x | n
CNC(=O)c1ccc(-c2sc3nc(N4CCOCC4)c4c(c3c2N)CCCC4)o1 | n | n | 22µM | n | 7.1µM | n
CCOc1ccc(NC2=C(OC)C(=O)c3ccccc3C2=O)cc1 | n | n | 18µM | n | n | n
SMILES | aSyn yeast inh | PTHR1 agonist | TDP43 rescue | Abeta yeast res | FUS suppressor | LDHA block
CCC(=O)N1CCc2cc(Br)cc(S(=O)(=O)N3CCCC(C(=O)Nc4ccc(C(C)C)cc4)C3)c21 (stereo not given) | x | n | n | n | 8.9µM | n
CCc1ccc(-c2nc3cc(NC(=O)c4cccnc4)ccc3o2)cc1 | x | x | x | x | x | n
Cc1[nH][nH]c(=O)c1C(c1ccccc1OCc1ccccc1Cl)c1c(C)[nH][nH]c1=O | x | x | x | x | x | n
COC(=O)C1=C(C)N(Cc2ccccc2)C(=NCc2ccccc2)N[C@H]1c1cccc(F)c1 | n | n | n | n | n | n
O=C(OCc1ncc(-c2ccc(F)cc2)o1)c1ccc(Cl)cc1 | x | x | x | x | x | n
COc1ccc(/C=C2\Oc3c(ccc(OS(C)(=O)=O)c3C)C2=O)cc1 | x | x | x | x | x | n
C/C=C(\C)C(=O)OC1Cc2cc3ccc(=O)oc3cc2OC1(C)C (stereo not given) | x | x | x | x | x | n
